Bioassay records deposited in PubChem BioAssay by several laboratories.
Compounds with a hit are over-represented: about 2.6% of the library has one in this group of screens.
MCL1-BIM inh: MCL1-BIM-BH3 interaction inhibition (human); Q07820; hit rate 0.68% among 320,000; inhibition, % at 10.9 µM; GST-MCL1 / FITC-Bim-BH3 fluorescence polarization;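 active = inhibition above the mean inhibition of all tested compounds plus 3 SD, set per campaign, cut at about 40% in these data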;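 note: higher means more loss of mP so more displacement of Bim peptide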
Target sequence (Q07820 whole entry, looked up): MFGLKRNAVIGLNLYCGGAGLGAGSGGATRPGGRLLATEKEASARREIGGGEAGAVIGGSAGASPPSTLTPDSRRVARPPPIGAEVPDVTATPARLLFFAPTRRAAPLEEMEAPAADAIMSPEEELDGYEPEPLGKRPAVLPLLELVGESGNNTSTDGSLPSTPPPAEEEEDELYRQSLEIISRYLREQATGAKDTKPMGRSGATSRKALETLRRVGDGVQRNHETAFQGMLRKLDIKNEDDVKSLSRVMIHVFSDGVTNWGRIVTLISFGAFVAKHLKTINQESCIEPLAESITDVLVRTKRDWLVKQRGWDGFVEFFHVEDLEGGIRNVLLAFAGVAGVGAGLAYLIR
Mcl-1 Bim block: human Bim-Mcl-1 interaction inhibition. inhibition, % at 10 µM. Q07820. hit rate 0.1% among 190,000. Bead-based flow cytometry, Bim peptide-Mcl-1 binding; in the data active = inhibition above about 40%
14-3-3 Bad inh: disrupts binding of bovine 14-3-3 zeta to phospho-Bad peptide; TR-FRET 14-3-3zeta/Dy647-pBad peptide displacement, 1 h; inhibition, % at 21.7 µM; hit rate 0.71% among 220,000; AID 781;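 active = inhibition above about 70%, limit read from the data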
Target sequence (P63103 whole entry, looked up): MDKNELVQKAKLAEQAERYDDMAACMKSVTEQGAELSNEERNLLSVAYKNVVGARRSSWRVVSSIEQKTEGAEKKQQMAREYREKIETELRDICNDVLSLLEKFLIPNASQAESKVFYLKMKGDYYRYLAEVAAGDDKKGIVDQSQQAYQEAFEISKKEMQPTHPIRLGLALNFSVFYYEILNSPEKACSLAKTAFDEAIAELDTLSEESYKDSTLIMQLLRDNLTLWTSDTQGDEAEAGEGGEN
Mcl1-Noxa inh: Mcl-1/Noxa interaction inhibition; Q07820; TR-FRET Mcl-1/Noxa peptide binding, 2 h; inhibition, % at 21.7 µM; hit rate 1.5% among 220,000;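 active = compounds that cut the protein-peptide binding signal by more than 50% relative to plate controls in a single-dose test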;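 note: His-tagged Mcl-1 with rhodamine Noxa BH3 peptide and terbium anti-His antibody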
eIF4E 4G PPI: blocks eIF4E binding to eIF4G | TR-FRET eIF4E-eIF4GI(517-606) binding, 2 h | hit rate 0.37% among 220,000 | inhibition, % at 21.7 µM;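 active = inhibition above about 30%, limit read from the data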
Mcl1 Bid PPI: disrupts binding of human Mcl-1 to Bid peptide. inhibition, % at 21.7 µM. Q07820. hit rate 0.97% among 220,000. AID 1021. TR-FRET Mcl-1/Bid-Dy647 peptide binding, 1536-well;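 active = compounds that cut the binding signal by more than half at the single screening dose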;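 note: His-tagged Mcl-1 with europium anti-His antibody binding Bid BH3 peptide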
A number is an active result; - = inactive; . = no result given; [ ] = dose if it differs, or a comment.

SMILES	MCL1-BIM inh	Mcl-1 Bim block	14-3-3 Bad inh	Mcl1-Noxa inh	eIF4E 4G PPI	Mcl1 Bid PPI
C=CCN1C(C(=O)c2ccccc2)=C(OC(=O)COc2ccccc2)c2ccccc2S1(=O)=O	-	-	77	-	-	-
c1ccc2c(CSc3nnc(-c4ccncc4)o3)cccc2c1	-	-	78	-	-	-
C#Cc1ccc([C@@H]2C=C(C(=O)N3CCN(Cc4ccc5c(c4)OCO5)CC3)O[C@H](OCCCCO)C2)cc1	-	-	-	-	-	83.8
CCOC(=O)c1sc(Nc2nc3cc4c(cc3s2)OCO4)cc1C	-	.	-	65	-	-
Cc1ccc(C)c(NC(=S)NCCN(C2CCCCC2)C2CCCC2)c1	-	-	-	-	96.6	-
O=C(COc1ccccc1)NC(=S)Nc1ccc2c(c1)Cc1ccccc1-2	-	-	-	52	-	-
N#C/C(=C\Nc1ccc2cn[nH]c2c1)c1nc(-c2ccc(Cl)cc2)cs1	-	-	91	53	-	58
CCC(SC1=N/C(=C/c2ccccc2OC)C(=O)N1c1ccccc1)C(=O)Nc1cc(C)on1 (configuration not stated)	-	-	-	-	-	-
CCOC(=O)C(Cc1ccccc1)C(=O)c1ccco1 (configuration not stated)	-	.	.	.	.	.
CC(=O)c1sc(N/N=C\c2c(O)ccc3ccccc23)nc1C	-	.	.	.	.	.
O=C(/C=C1\NC2(CCCC2)Cc2ccccc21)N1CCOCC1	-	-	-	-	-	-
CC1(CCC(=O)N2CCCC(Nc3ccc(F)cc3)C2)CC1 (configuration not stated)	-	.	.	.	.	.
COc1ccccc1NC(=O)CSc1nnc2ccc(-c3cccnc3)nn12	-	-	-	-	-	-
Nc1nc(Cl)cc(N2CCC(c3cc(-c4ccc(Cl)cc4Cl)n[nH]3)CC2)n1	-	-	-	66	-	-
Cc1ccc(C)c(C(=O)COC(=O)Cn2c(C)csc2=O)c1	-	.	.	.	.	.
Cc1cc(C=C2C(=O)c3ccccc3C2=O)c(C)n1-c1cccc(C(=O)O)c1	-	-	-	-	-	-
O=C1/C(=C/c2cccs2)SC(=S)N1c1ccccc1	-	-	-	-	-	-
CN(C)CCCNc1cc(C(C)(C)C)nc2c(-c3ccc(Cl)cc3)cnn12	-	.	78.9	-	35.9	-
O=C(CCCOc1ccccc1)N1CCN(c2ccccc2)CC1	-	-	-	-	-	59.3
CN(C(=O)COC(=O)C(C)(C)Oc1ccc(Cl)cc1)c1c(N)n(Cc2ccccc2)c(=O)[nH]c1=O	-	.	.	.	.	.
COc1ccc(NC(=O)c2cc(-c3cc(OC)c(OC)c(OC)c3)nc3ccccc23)cc1OC	-	.	.	.	.	.
CN1CCN(C(c2cccnc2)c2ccc3cccnc3c2O)CC1 (configuration not stated)	-	-	-	51.6	-	-
COc1ccc(CN2C(=O)c3ccc(C(=O)O)cc3C2=O)cc1	-	.	.	.	.	.
CCCCNc1nc2c(S(=O)(=O)c3ccccc3)nnn2c2ccccc12	-	-	-	-	-	-
CC(=O)N(CCCNC(=O)c1ccccc1)C(=O)c1ccccc1	-	.	.	.	.	.
SMILES	MCL1-BIM inh	Mcl-1 Bim block	14-3-3 Bad inh	Mcl1-Noxa inh	eIF4E 4G PPI	Mcl1 Bid PPI
Cc1ccc(S(=O)(=O)CCC(=O)N(Cc2nnc(-c3ccc(Cl)cc3)o2)C2CC2)cc1	-	.	.	.	.	.
Cc1ccc(-n2c(O)c(C=Nc3ccccc3-c3n[nH]c(=S)[nH]c3=O)c3ccccc3c2=O)cc1C	.	-	-	101	-	-
O=C1CC(=O)c2c1cccc2[N+](=O)[O-]	.	.	-	101.0	-	-
COC(=O)c1cc(S(=O)(=O)NCc2ccc3c(c2)OCO3)cn1C	-	.	.	.	.	.
O=C(C[n+]1ccc(-c2nnc3n2CCCCC3)cc1)c1ccc(Cl)cc1	-	.	-	-	-	-
COc1cc(/C=C2\SC(=Nc3ccccc3)N(CCc3c[nH]c4ccccc34)C2=O)ccc1OC(C)C(=O)O (configuration not stated)	-	-	-	51	-	-
Cc1ccc(SCC(=O)OCC(=O)N(CCC#N)c2ccccc2)cc1	-	.	.	.	.	.
Cn1c(=O)n(C)c2cc(N3CCOCC3)c(NC(=O)c3cccc(Cl)c3)cc21	-	.	.	.	.	.
Oc1ccc(/C=N/Nc2cccc3cccnc23)c(O)c1	-	-	-	62	-	-
Cc1cccc2nc(CSc3nc4ccc([N+](=O)[O-])cc4[nH]3)c(Br)n12	-	-	-	60	-	-
Cn1c(SCC(=O)Nc2ccc3c(c2)oc2ccccc23)nnc1-c1ccccc1	-	-	71.9[fluorescence artefact?]	-	-	-
Cc1ccc(/C=N/NC(=O)c2ccc3nc[nH]c3c2)o1	-	.	-	55.3	-	-
O=C(NCC(c1ccco1)N1CCc2ccccc2C1)C(=O)Nc1ccc(F)cc1F (configuration not stated)	-	.	.	.	.	.
CCN(CC(=O)Nc1c(C(=O)OC)[nH]c2ccc(Cl)cc12)c1ccc2c(c1)OCO2	49	-	-	-	-	59
O=C(O)c1cc(S(=O)(=O)N2CCOCC2)ccc1N1CCCCC1	-	-	-	-	-	-
O=c1c(N=Nc2ccc(O)cc2)c(-c2ccccc2)[nH]n1-c1ccc([N+](=O)[O-])cc1	-	-	-	71.1	-	59.6
c1cncc(Nc2c3ccccc3nc3ccccc23)c1	-	.	.	.	.	.
CC1CCN(CCCNC(=O)c2ccc(CSCc3cccc(Cl)c3)o2)CC1	-	-	-	-	-	-
CCOC(=O)N1CCN(C(=O)c2c[nH]c3ccc(S(=O)(=O)N(C)c4ccc(F)cc4)cc3c2=O)CC1	-	.	.	.	.	.
COc1ccc(-c2cc(-c3ccco3)[nH]c(=O)c2C#N)cc1OC	46	.	-	-	-	-
COc1ccc(OC)c(NC(=O)CSc2nc3ccccc3c(=O)n2CC2CCCO2)c1 (configuration not stated)	-	.	.	.	.	.
COc1ccc2cc(C3CC(c4cccs4)=NN3C(C)=O)c(Cl)nc2c1 (configuration not stated)	-	.	-	-	-	53.8
O=[N+]([O-])c1ccccc1/C=C/C=N/n1c(-c2cc(-c3ccccc3)n[nH]2)n[nH]c1=S	-	.	-	57.8	-	-
CCOC(=O)C1=C(C)NC(=O)NC1c1ccsc1 (configuration not stated)	-	-	-	-	-	-
Cc1cc2oc(C(=O)N(Cc3ccccc3)C3CCS(=O)(=O)C3)cc(=O)c2cc1Cl (configuration not stated)	-	-	88[fluorescence artefact?]	-	-	-
O=C(CC1CCCC1)Nc1cc(S(=O)(=O)N2CCOCC2)ccc1O	-	.	.	.	.	.
O=C(Nc1nccs1)c1ccc(COc2ccc(F)cc2)o1	-	-	-	56	-	-
Nc1nc(Cl)cc(N2CCCC2)n1	-	-	-	-	-	-
Cc1cc(=O)cc(C)n1-c1ccccc1N	-	.	.	.	.	.
